TDP1 cell noCPT = qHTS for Inhibitors of human tyrosyl-DNA phosphodiesterase 1 (TDP1): qHTS in cells in absence of CPT. DT40 Tdp1-/- hTDP1 cells, no CPT, ATP luminescence, 48 h. Potency, µM (series often up to 46.2 µM), hits mostly inhibitors. 420,000 tested, 15% active. AID 686978, 2013; note: nearly all actives have a fitted effect of over 55% in size
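Stably hTDP1-transfected Tdp1-null chicken DT40 cells were treated with library compounds minus camptothecin and grown for at least 48 hr at 37 °C, after which cellular ATP was quantified by luminescence.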
uPA generation = blocks generation of uPA at the cell surface; cell surface uPA generation assay, qHTS; Potency, µM (top dose mostly 38.3 µM), most hits filed as inhibitors; 330,000 tested, 0.31% active; AID 540303; active = well fitted inhibition curve with a large enough effect; inconclusive = small, poorly fitted or top-dose-only effect; inactive = no such curve, though single readings can be large or run the other way; tested in mouse RAW 264.7 cells; note: nearly all actives have a fitted effect of over 55% in size
IL-1B inflam inh = inhibitors of inflammasome signaling (IL-1 beta secretion); THP-1 LPS/ATP IL-1B secretion, AlphaLISA, 16 h; active compounds read low; activity change, % at 57.5 µM; 360,000 tested, 4.7% active; in the data active = activity change below about -50%; inconclusive = mostly about -30% to -49%
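THP-1 cells pretreated 1 hr with compounds (up to 57.5 uM final), then stimulated with LPS (250 ng/mL final) plus ATP (1.25 mM final); secreted IL-1B measured by AlphaLISA after 16 hr, decreased signal indicating inhibition.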
HT1080-NT tox = kills 2HG-producing HT-1080-NT fibrosarcoma cells | HT-1080-NT fibrosarcoma viability, CellTiter-Glo ATP luminescence, 48 h | Potency, µM (top dose mostly 46.1 µM), hits mostly cytotoxic | 360,000 tested, 1.6% active;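 note: NT is the 2HG producing partner of a matched IDH1 knockdown line; nearly all actives have a fitted effect of over 55% in size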
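Luminescent CellTiter-Glo readout after 48 hours of compound exposure at 37 degrees C defined viability of HT-1080-NT cells. Activity was normalized to DMSO wells and cell-free media wells; concentration-response curves were fitted and assigned curve classes.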
TDP1 cell CPT = DT40-hTDP1 cell growth loss with CPT | chicken DT40 Tdp1-/-;hTDP1 cells + 20 nM CPT, ATP luminescence, 48 h | 420,000 tested, 12% active | Potency, µM (titrated, usually from 46.2 µM), hits mostly inhibitors; note: nearly all actives have a fitted effect of over 55% in size
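Chicken DT40 Tdp1-/- cells stably complemented with human TDP1 were seeded at 400 cells/well in medium containing 20 nM camptothecin, exposed to pin-transferred compounds, and grown at 37 °C for at least 48 hr. Viability was read as ATP luminescence.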
HT1080 IDH1KD tx = HT-1080 IDH1 knockdown cell toxicity (counter line); HT-1080 IDH1 knockdown viability, ATP luminescence, 48 h; 360,000 tested, 2% active; AID 686971; Potency, µM (doses to about 46.1 µM), hits mostly cytotoxic
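Assay cells: HT-1080 with IDH1 knockdown, 750 per well, RPMI/5% FBS. Exposure: 48 h at 37 °C following 2 h pre-incubation. Read: CellTiter-Glo luminescence; fitted concentration-response, curve class assigned.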
Of the large screens only hits and unclear results are named; the others gave an inactive call. Sampled rows, rich in hits. Any-hit rate of the full collection: about 19%. Unless noted, calls come from the whole dose curve; as a rule, active = well fitted curve in the direction sought with a large enough effect; inconclusive = small, poorly fitted or top-dose-only effect, or another doubt; inactive = no such curve, though single readings can be large; an effect the other way counts as inactive or inconclusive.

Cc1ccc(S(=O)(=O)N2CCOCC2)cc1C(=O)N1CCN(Cc2ccccc2)CC1	none
COc1ccccc1NC(=O)C1CCN(C(=O)NCc2ccccc2)CC1	TDP1 cell noCPT inconclusive
CCN1CCN(C(=O)c2nn(C)c3c2CS(=O)(=O)c2ccccc2-3)CC1	HT1080-NT tox inconclusive, HT1080 IDH1KD tx inconclusive
CN(CC(=O)Nc1cccc(F)c1)C(=O)CC1CCCCC1	none
CN(c1ccccc1)S(=O)(=O)c1ccc(NC(=O)c2ccc(-c3ccccc3)cc2)cc1	TDP1 cell noCPT inconclusive, HT1080-NT tox inconclusive, TDP1 cell CPT 20.6µM
CCOc1ccc(S(=O)(=O)N2CCOCC2)cc1NC(=O)CSCc1ccc(C)cc1	TDP1 cell noCPT 4.6µM, uPA generation 2.5µM, HT1080-NT tox 8.2µM, TDP1 cell CPT 5.2µM, HT1080 IDH1KD tx inconclusive
COc1ccccc1C(CNc1ncnc2sc(C)c(C)c12)N(C)C (stereo not drawn)	TDP1 cell noCPT 21µM, TDP1 cell CPT inconclusive
Cc1ccc(Cl)cc1NC(=O)Cn1nnc2sc3c(c2c1=O)CCC(C(C)(C)C)C3 (stereo not drawn)	TDP1 cell noCPT 4.1µM, TDP1 cell CPT 7.3µM (no result: uPA generation, IL-1B inflam inh, HT1080-NT tox, HT1080 IDH1KD tx)
CCCSc1ccc([C@H]2N[C@@](Cc3ccccc3)(C(=O)OC)[C@H]3C(=O)N(CC)C(=O)[C@@H]23)cc1	TDP1 cell noCPT 18µM, TDP1 cell CPT 18µM
CC(NC(=O)c1sc2ccccc2c1Cl)C1CCCO1 (stereo not drawn)	TDP1 cell noCPT inconclusive, uPA generation inconclusive, TDP1 cell CPT 21µM
CC(C)NC(=O)C1CCCN(S(=O)(=O)c2ccc3c(ccn3C)c2)C1 (stereo not drawn)	none (no result: uPA generation, IL-1B inflam inh, HT1080-NT tox, HT1080 IDH1KD tx)
CCN(CCCNc1cc2c(c(N)c1S(=O)(=O)O)C(=O)c1ccccc1C2=O)c1ccccc1	TDP1 cell noCPT 18.4µM, TDP1 cell CPT inconclusive (no result: uPA generation)
Cc1cc(Br)ccc1NC(=O)CN(C)C(=O)c1cccc(S(=O)(=O)N2CCN(C)CC2)c1	TDP1 cell noCPT inconclusive
O=C(c1cccc(C(F)(F)F)c1)N1CCN(CCc2ccccc2)CC1	none
CC(C)C[C@H]1CN=C(N(C)C)N1CC1CCCC1	TDP1 cell noCPT inconclusive, uPA generation inconclusive, TDP1 cell CPT inconclusive
CN1CCN(C(c2ccc(Br)cc2)c2cc(Cl)c3cccnc3c2O)CC1 (stereo not drawn)	TDP1 cell noCPT 15µM, IL-1B inflam inh -106, HT1080-NT tox inconclusive, TDP1 cell CPT 16µM, HT1080 IDH1KD tx inconclusive
CCOC(=O)c1c[nH]c2ccc([N+](=O)[O-])cc12	TDP1 cell noCPT inconclusive, HT1080 IDH1KD tx inconclusive
CSC1=C(C#N)C(c2ccc(Cl)cc2)C2=C(CC(C)(C)CC2=O)N1 (stereo not drawn)	TDP1 cell noCPT 0.92µM, TDP1 cell CPT 0.92µM, HT1080 IDH1KD tx 8.2µM
O=C(c1ccccc1)c1ccc(C(=O)N2CCN(c3ccc(F)cc3)CC2)o1	TDP1 cell noCPT 11.6µM, TDP1 cell CPT inconclusive
Cc1ccc(NC(=O)C2CCCN(C(=O)c3ccc(Cl)cc3)C2)cc1 (stereo not drawn)	TDP1 cell noCPT inconclusive, TDP1 cell CPT inconclusive
COc1ccccc1Cc1c(-c2ccccc2)nc2c(C)cc(Br)cn12	TDP1 cell noCPT 16µM, HT1080-NT tox inconclusive, TDP1 cell CPT 16µM, HT1080 IDH1KD tx inconclusive (no result: uPA generation)
Cn1c(=O)c2c(nc3n2CC(COc2ccc(Cl)cc2)O3)n(C)c1=O (stereo not drawn)	TDP1 cell CPT inconclusive
CCOc1ccc(-c2nnc(-c3ccncc3)o2)cc1	TDP1 cell noCPT inconclusive, TDP1 cell CPT 20.6µM
COc1ccc(Cc2nc3ccc(C(=O)NC(C)c4cnn(C)c4)cc3o2)cc1 (stereo not drawn)	none
COc1ccccc1CNC(=O)c1ccccc1NC(=O)C1=C(C)OCCS1	TDP1 cell noCPT inconclusive, IL-1B inflam inh inconclusive, TDP1 cell CPT 21µM
CCN(CC(O)Cn1c2ccccc2c2ccccc21)S(=O)(=O)c1ccc(C)cc1 (stereo not drawn)	TDP1 cell noCPT inconclusive, IL-1B inflam inh inconclusive, TDP1 cell CPT 29µM
O=C(NCCc1ccccc1)C1CCCN1S(=O)(=O)c1ccc(Cl)cc1 (stereo not drawn)	TDP1 cell noCPT inconclusive
